Data as given in PubChem BioAssay (NCATS).
Several values for one entry are separate records, joined by “and”; a condition that tells them apart may be missing. Identical values can stand only once. Results filed as inconclusive are left out. Activity calls are given as the source filed them. The call rests on the fitted dose curve; in most records, active means well fitted curve in the direction sought with a large enough effect; inconclusive means small, poorly fitted or top-dose-only effect, or another doubt; inactive means no such curve, though single readings can be large; an effect the other way counts as inactive or inconclusive.

How the values were obtained:
[1] = Viability qHTS for spleen associated tyrosine kinase inhibitor (SYKi) naive MV4-11 cells (AID 1963823); further: nearly all actives have a fitted effect of over 40% in size
Procedure, shortened: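 Cells: MV4-11, SYK inhibitor naive, 500 per well. Treatment: library compounds, 72 hr, 37 C, 5% CO2. Read-out: CellTiter-Glo luminescence after 10 min RT.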

[2] = Viability qHTS for spleen associated tyrosine kinase inhibitor (SYKi) drug resistant MV4-11 cells (AID 1963824); further: nearly all actives have a fitted effect of over 35% in size
Procedure, shortened: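 CellTiter-Glo luminescence, read 10 min after reagent addition, reports viability after a 72 hr compound exposure. Cells are an MV4-11 line made resistant to SYK inhibition, seeded at 500 per well onto compound-containing plates.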

[3] = Cellular viability qHTS for adrenocortical cancer (ACC) cell line NCI-H295R (AID 1963990); further: nearly all actives have a fitted effect of over 60% in size
Procedure, shortened: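 Luminescent ATP read-out (CellTiter-Glo, 20 min RT) after 48 h drug exposure of NCI-H295R cells; a titration up to 46 uM final. Data normalized to doxorubicin (100% inhibition) and DMSO (0%); 4-parameter fit gives IC50, max response.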

[4] = Quantitative highthroughput screen to assess conditional lethalithy of NOMO1 cells grown in RPMI1640 with untreated serum (RPMI+s) (AID 1963876); further: nearly all actives have a fitted effect of over 35% in size;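 on Viability: 100% = DMSO wells and 0% = empty wells without cells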
Procedure, shortened: (§1)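 Each medium arm—HPLM with 10% dialyzed FBS, or RPMI1640 with 5 mM glucose and 10% untreated or dialyzed FBS—was screened against an 11-point, 3-fold compound titration for 48 h at 37 °C, with CellTiter-Glo luminescence as endpoint.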

[5] = Quantitative highthroughput screen to assess conditional lethalithy of NOMO1 cells grown in RPMI1640 with dialyzed fetal bovine serum (RPMI+ds) (AID 1963877); further: nearly all actives have a fitted effect of over 30% in size;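 on Viability: series mostly up to about 46 µM; 100% = DMSO control wells and 0% = empty wells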
Procedure, shortened: as §1

[6] = Quantitative highthroughput screen to assess conditional lethalithy of NOMO1 cells grown in Human Plasma-Like Medium with dialyzed fetal bovine serum (HPLM+ds) (AID 1963878); further: nearly all actives have a fitted effect of over 35% in size;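 on Viability: 100% = DMSO wells and 0% = empty wells on each plate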
Procedure, shortened: as §1

[7] = Quantitative highthroughput screen to assess conditional lethalithy of P12 Ichikawa cells grown in Human Plasma-Like Medium with dialyzed fetal bovine serum (HPLM+ds) (AID 1963879); conditions: Potency: viability; further: nearly all actives have a fitted effect of over 35% in size; on Viability: series mostly up to about 46 µM
Procedure, shortened: as §1

[8] = Quantitative highthroughput screen to assess conditional lethalithy of P12 Ichikawa cells grown in RPMI1640 with dialyzed fetal bovine serum (RPMI+ds) (AID 1963880); conditions: Potency: P12-Ichikawa viability; further: nearly all actives have a fitted effect of over 35% in size;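 on Viability: 100% = DMSO wells and 0% = empty wells on each plate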
Procedure, shortened: as §1

[9] = Quantitative highthroughput screen to assess conditional lethalithy of P12 Ichikawa cells grown in RPMI1640 with untreated serum (RPMI+s) (AID 1963881); conditions: Potency: viability; further: nearly all actives have a fitted effect of over 35% in size;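 on Viability: series mostly up to about 46 µM; 100% = DMSO wells and 0% = empty wells without cells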
Procedure, shortened: as §1

[10] = Quantitative highthroughput screen to assess conditional lethalithy of SEM cells grown in Human Plasma-Like Medium with dialyzed fetal bovine serum (HPLM+ds) (AID 1963882); further: nearly all actives have a fitted effect of over 35% in size; on Viability: series mostly up to about 46 µM
Procedure, shortened: as §1

[11] = Quantitative highthroughput screen to assess conditional lethalithy of SEM cells grown in RPMI1640 with unreated serum (RPMI+s) (AID 1963883); further: nearly all actives have a fitted effect of over 35% in size;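 on Viability: 100% = DMSO wells and 0% = empty wells without cells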
Procedure, shortened: as §1

[12] = Cellular viability qHTS for adrenocortical cancer (ACC) cell line SW-13 (AID 1963989); conditions: SW-13 ACC cells viability, CellTiter-Glo, 48 h; activity (max response): stronger effect = lower value; further: nearly all actives have a fitted effect of over 65% in size;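 on activity (max response): cells grown in serum-free medium with ITS supplement; on the % scale 0 is the no-effect control and ±100 the full control effect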
Procedure, shortened: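 SW-13 cells in ITS-supplemented serum-free DMEM were plated overnight, then exposed for 48 h at 37C to compound titrations (up to 46 uM final). Viability was read by CellTiter-Glo luminescence; four-parameter logistic fits gave IC50 and efficacy.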

[13] = Quantitative highthroughput screen to assess conditional lethalithy of SEM cells grown in RPMI1640 with dialyzed fetal bovine serum (RPMI+ds) (AID 1963884); further: nearly all actives have a fitted effect of over 35% in size;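 on Viability: series mostly up to about 46 µM; 100% = DMSO control wells and 0% = empty wells without cells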
Procedure, shortened: as §1
Potency means the concentration at half of the fitted maximal effect.

N#CN1CCC[C@@H](n2nc(-c3ccc(Oc4ccc(F)cc4F)cc3)c(C(N)=O)c2N)C1
active: Potency [1] 13 µM | Potency [2] 18.6 µM
inactive: Potency [3]

COc1cc(OC)c2c(=O)[nH]c(-c3cc(C)c(OCCO)c(C)c3)nc2c1
active: Potency [1] 14.6 µM | Potency [2] 13 µM and 9.34 µM
inactive: Potency [3]

COc1cc(-c2cc(-c3ccc(N4CCNCC4)cc3)cnc2C)cc(OC)c1OC
inactive: Potency [3]
active: Potency [1] 7.42 µM | Potency [2] 8.33 µM

Cc1nnn(C)c1-c1cnc2c3ccc(C(C)(C)O)cc3n([C@H](c3ccccc3)C3CCOCC3)c2c1
active: Potency [1] 0.0042 µM | Potency [2] 0.003 µM | Potency [3] 0.178 µM

CNC(=O)[C@@H](NC(=O)[C@H](CC(C)C)[C@H](O)C(=O)NO)C(C)(C)C
active: Potency [1] 13.2 µM | Potency [2] 10.5 µM
inactive: Potency [3]

Cc1nc2ccc(-n3ncc(C(=O)c4cc5ccccc5[nH]4)c3N)cc2[nH]1
inactive: Potency [3]
active: Potency [1] 2.59 µM | Potency [2] 2.59 µM and 4.68 µM

CN(C)CCCOc1ccc(-c2ccc3ncc4c(c3c2)n(C2CCOCC2)c(=O)n4C)cn1
active: Potency [1] 1.15 µM | Potency [2] 2.04 µM | Potency [3] 1.8 µM

Oc1ccc(CCNCCCCCCNCCc2ccccc2)cc1O
active: Potency [1] 26.6 µM | Potency [2] 21.1 µM | Potency [3] 16.4 µM

COC[C@@H](c1ccc(C(F)(F)F)cc1)N1CCN(C2(C)CCN(C(=O)c3c(C)ncnc3C)CC2)C[C@@H]1C
active: Potency [2] 18.6 µM
inactive: Potency [1] | Potency [3]

Cc1nc(NC(=O)N2CCC[C@H]2C(N)=O)sc1-c1ccnc(C(C)(C)C(F)(F)F)c1
active: Potency [1] 13 µM | Potency [2] 11.6 µM and 16.6 µM | Potency [3] 11.2 µM

CNC(=O)c1cccc(-c2ccc3c(N4CCOC[C@@H]4C)nc(N4CCOC[C@@H]4C)nc3n2)c1
active: Potency [1] 164 nM and 411 nM and 132 nM | Potency [2] 291 nM and 580 nM and 417 nM | Potency [3] 0.794 µM

CCCCCCCOc1ccc(CCC(N)(CO)CO)cc1C(F)(F)F
active: Potency [1] 7.42 µM | Potency [2] 8.33 µM | Potency [3] 10 µM

C=C1C(=O)[C@@]23C(CC[C@@H]1[C@H]2O)[C@@]12CO[C@]3(O)[C@@H](O)[C@@H]1C(C)(C)CC[C@@H]2O (stereo not given in full)
active: Potency [1] 1.32 µM | Potency [4] 20.9 µM | Potency [5] 23.5 µM | Potency [6] 18.7 µM | Potency [7] 13.2 µM | Potency [8] 7.43 µM | Potency [9] 7.43 µM | Potency [10] 8.33 µM | Potency [11] 3.72 µM | Potency [12] 28.2 µM | Potency [3] 10 µM

CC[C@@H](C)[C@H](NC(=O)[C@H](CC1CCCCC1)NC(=O)c1ccno1)C(=O)N1CCC2(CCc3ccccc32)CC1
active: Potency [1] 13 µM
inactive: Potency [4] | Potency [5] | Potency [6] | Potency [7] | Potency [8] | Potency [9] | activity (max response) [12] -1.23% | Potency [3]

CN1C[C@H]2c3ccccc3Oc3ccc(Cl)cc3[C@@H]2C1
inactive: Potency [4] | Potency [5] | Potency [6] | Potency [7] | Potency [8] | Potency [9]
active: Potency [1] 26.6 µM | Potency [11] 26.4 µM | Potency [13] 23.5 µM

COc1ccccc1OCCNCC(O)COc1cccc2[nH]c3ccccc3c12 (stereo not given)
active: Potency [1] 13.3 µM
inactive: Potency [4] | Potency [5] | Potency [6] | Potency [7] | Potency [8] | Potency [9] | Potency [10] | Potency [11] | Potency [13]

N[C@@H](CC(=O)N1CCn2c(nnc2C(F)(F)F)C1)Cc1cc(F)c(F)cc1F
inactive: Potency [1] | Potency [4] | Potency [5] | Potency [6] | Potency [7] | Potency [8] | Potency [9] | activity (max response) [12] -2.25% | Potency [3]

O=C1CCCC(=O)C1C(=O)c1ccc(C(F)(F)F)cc1[N+](=O)[O-]
inactive: Potency [1] | Potency [4] | Potency [5] | Potency [6] | Potency [7] | Potency [8] | Potency [9] | Potency [10] | Potency [11] | Potency [13] | activity (max response) [12] 6.97% | Potency [3]

O=C1C(c2c(O)[nH]c3ccccc23)=Nc2ccccc21
inactive: Potency [1] | Potency [4] | Potency [5] | Potency [6] | Potency [7] | Potency [8] | Potency [9] | Potency [10] | Potency [11] | Potency [13] | activity (max response) [12] -5.8% | Potency [3]

CN1CCN2c3ncccc3Cc3ccccc3C2C1 (stereo not given)
inactive: Potency [1] | Potency [4] | Potency [5] | Potency [6] | Potency [7] | Potency [8] | Potency [10] | Potency [11] | Potency [13] | activity (max response) [12] -3.47% | Potency [3]

N#Cc1cc(NC(=O)Nc2nnc(-c3ccncc3)s2)ccc1-c1cn[nH]c1
inactive: Potency [1] | Potency [4] | Potency [5] | Potency [6] | Potency [7] | Potency [10] | Potency [11] | Potency [13] | activity (max response) [12] 13.8% | Potency [3]

COc1ccnc(CS(=O)c2nc3ccc(OC(F)F)cc3[nH]2)c1OC (stereo not given)
inactive: Potency [1] | Potency [4] | Potency [5] | Potency [6] | Potency [7] | Potency [8] | Potency [10] | Potency [11] | Potency [13] | Potency [3]

O=C1c2cccc(O)c2C(=O)c2c(O)cc(CO)cc21
active: Potency [1] 8.33 µM
inactive: Potency [4] | Potency [5] | Potency [6] | Potency [7] | Potency [8] | Potency [9] | Potency [10] | Potency [11] | Potency [13] | Potency [3]
